Source: PubChem (Center for Chemical Genomics, University of Michigan)
The sample as a whole holds a higher share of hits than the screen did.
Dicer processing: inhibitors of human Dicer processing of pre-microRNA | actives 6% (n = 47,000) | AID 1347074 | z-score at 25 µM | Q9UPY3 | cat-ELCCA pre-miR-21 Dicer processing, chemiluminescence; hits give high values; in the data active = z-score above about 3, passing the limit was not always enough;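 note: plate controls were vehicle for no effect and no enzyme for full effect; higher signal means more uncleaved substrate so more Dicer inhibition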
Target sequence (Q9UPY3 whole entry, looked up): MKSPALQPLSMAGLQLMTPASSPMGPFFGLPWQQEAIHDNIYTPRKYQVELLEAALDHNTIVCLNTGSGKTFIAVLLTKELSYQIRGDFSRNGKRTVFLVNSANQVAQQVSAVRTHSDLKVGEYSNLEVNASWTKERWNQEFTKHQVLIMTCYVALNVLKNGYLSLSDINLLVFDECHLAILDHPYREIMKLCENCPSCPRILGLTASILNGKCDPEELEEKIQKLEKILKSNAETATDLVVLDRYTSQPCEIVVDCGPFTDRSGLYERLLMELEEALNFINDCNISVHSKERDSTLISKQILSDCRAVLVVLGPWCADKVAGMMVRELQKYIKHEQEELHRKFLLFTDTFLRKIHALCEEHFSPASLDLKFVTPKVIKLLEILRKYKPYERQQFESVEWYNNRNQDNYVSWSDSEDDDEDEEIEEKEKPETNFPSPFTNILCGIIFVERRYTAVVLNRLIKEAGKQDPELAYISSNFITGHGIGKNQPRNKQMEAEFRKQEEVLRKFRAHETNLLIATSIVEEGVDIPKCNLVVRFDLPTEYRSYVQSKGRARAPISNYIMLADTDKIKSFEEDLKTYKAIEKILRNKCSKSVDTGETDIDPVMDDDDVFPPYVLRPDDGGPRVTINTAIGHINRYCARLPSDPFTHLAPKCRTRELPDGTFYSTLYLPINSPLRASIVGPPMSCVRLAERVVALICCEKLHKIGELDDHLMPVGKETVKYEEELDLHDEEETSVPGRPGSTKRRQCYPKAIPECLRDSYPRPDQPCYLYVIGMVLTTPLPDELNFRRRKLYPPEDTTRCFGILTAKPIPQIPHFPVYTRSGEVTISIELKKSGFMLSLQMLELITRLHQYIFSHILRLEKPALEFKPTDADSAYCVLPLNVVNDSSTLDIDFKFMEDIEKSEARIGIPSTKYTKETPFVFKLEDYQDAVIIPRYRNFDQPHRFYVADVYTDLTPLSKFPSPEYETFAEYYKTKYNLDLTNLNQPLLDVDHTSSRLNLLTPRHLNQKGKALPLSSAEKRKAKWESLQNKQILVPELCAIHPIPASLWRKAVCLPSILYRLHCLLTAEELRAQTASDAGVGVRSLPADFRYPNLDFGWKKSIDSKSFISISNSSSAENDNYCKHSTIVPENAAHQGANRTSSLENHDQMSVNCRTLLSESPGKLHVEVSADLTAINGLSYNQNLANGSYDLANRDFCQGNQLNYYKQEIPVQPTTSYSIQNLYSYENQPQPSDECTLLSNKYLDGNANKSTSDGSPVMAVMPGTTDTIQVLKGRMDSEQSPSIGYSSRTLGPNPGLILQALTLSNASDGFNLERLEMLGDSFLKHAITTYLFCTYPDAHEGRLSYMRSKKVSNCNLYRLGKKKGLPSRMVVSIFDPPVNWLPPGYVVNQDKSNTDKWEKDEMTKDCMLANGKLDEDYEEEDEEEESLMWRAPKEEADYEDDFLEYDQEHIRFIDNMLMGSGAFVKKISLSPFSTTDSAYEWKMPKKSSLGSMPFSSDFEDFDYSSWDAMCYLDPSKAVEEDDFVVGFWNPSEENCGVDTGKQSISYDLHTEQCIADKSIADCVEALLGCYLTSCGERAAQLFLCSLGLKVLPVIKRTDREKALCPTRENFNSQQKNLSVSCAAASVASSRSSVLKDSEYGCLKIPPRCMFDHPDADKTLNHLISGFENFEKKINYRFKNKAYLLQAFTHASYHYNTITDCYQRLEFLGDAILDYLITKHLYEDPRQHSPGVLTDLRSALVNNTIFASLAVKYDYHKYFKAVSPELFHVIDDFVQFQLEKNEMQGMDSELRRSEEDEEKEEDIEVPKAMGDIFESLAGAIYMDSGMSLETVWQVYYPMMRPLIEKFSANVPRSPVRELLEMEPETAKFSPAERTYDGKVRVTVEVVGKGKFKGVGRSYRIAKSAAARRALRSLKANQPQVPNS
* = called active by the depositor.

SMILES	Dicer processing
CCOc1cc(C(F)(F)F)cnc1C#N	-0.47
COc1ccc(OC)c(C2C(C(=O)OC(C)C)=C(C)NC3=C2C(=O)CC(c2ccccc2)C3)c1 (stereo unspecified)	1.2
CCOc1ccc(C(c2c[nH]c3ccccc23)c2c[nH]c3ccccc23)cc1	3.4*
CN(n1cnc2ccccc2c1=O)S(C)(=O)=O	3*
OC(CN1CCN(c2nc3ccc(Cl)cc3s2)CC1)Cn1ccc2ccccc21 (stereo unspecified)	-0.74
O=C1c2ccccc2O[C@@H](c2ccccc2)[C@@H]1O	-0.24
C=C1SC(Nc2ccc(C)cc2C)=NC12CCCCC2	-1.2
Cc1ccc(C2c3c(oc4ccc(C)cc4c3=O)C(=O)N2c2ccccn2)cc1 (stereo unspecified)	1.4
O=C(O)COc1ccc(CO)cc1Cl	-0.74
Cc1ccccc1NC(=O)N(Cc1ccco1)C(=O)CC#N	0.76
ON=C1CCN(Cc2ccccc2)CC1	0.85
C=C(C)CC1N(c2ccccc2)C(=O)C2C(C(=O)O)C3C=CC21O3 (stereo unspecified)	-0.33
Nc1cccc(-c2nc3ccc(N)cc3s2)c1	1.7
COCCCN=C(Nc1ccc(Br)cc1C)SC	1.9
COC(=O)c1sc(N2C(=O)c3oc4ccccc4c(=O)c3C2c2cccc(O)c2)nc1C (stereo unspecified)	3.8*
O=c1[nH]c2ccc(S(=O)(=O)NCCc3ccc(F)cc3)cc2[nH]1	1.9
CCOC(=O)c1ccc2nc(/N=C/NOC(=O)c3cccs3)sc2c1	0.05
O=C(Oc1ccc(OC(=O)c2ccncc2)cc1)c1ccncc1	0.9
Cc1ccc2ccc(C(Nc3ccccn3)c3ccc(N(C)C)cc3)c(O)c2n1 (stereo unspecified)	4.4*
Cn1nc(-c2ccc(Br)s2)c(Br)c1C(F)(F)F	45*
CCn1c(N2CCOCC2)nc2c1c(=O)[nH]c(=O)n2C	-0.43
C=CCN1C(=O)C2(/C(=C(/O)c3ccc(OC)cc3)C(=O)C(=O)N2CCCN(C)C)c2ccccc21 (stereo unspecified)	3.6*
Cc1noc(C)c1NC(=O)NC1CCCc2ccccc21 (stereo unspecified)	-0.44
COC(=O)c1noc(-c2ccc(F)cc2)n1	-0.21
CSc1ncc(S(=O)(=O)Cc2cccs2)c(N)n1	0.02
SMILES	Dicer processing
CSC(=S)NNC(=O)c1cc(C)[nH]n1	0.31
N#Cc1c(F)ccc(NC(=O)Nc2ccc(Cl)cc2)c1F	-0.58
Cn1cc(/C(N)=N/O)c(=O)n(Cc2ccccc2)c1=O	7*
C=CCSc1nnc2sc3ccccc3n12	0.61
COC(=O)c1ccc(S(=O)(=O)N2CCC(O)CC2)n1C	1.4
COc1ccc2nc(C)cc(Nc3ccc(Cl)cc3)c2c1	3.1*
CCN(CC)C(=O)Cn1cc(C(=O)c2ccco2)c2ccccc21	-0.38
Cc1ccc(C(=O)NN(C)c2cnn(-c3ccc(F)c(Cl)c3)c(=O)c2Cl)cc1	-2.1
Cc1ccc(C(=O)/C=C/S/C=C/C(=O)c2ccc(C)cc2C)c(C)c1	-2.1
Cc1cccc(NC(=O)Nc2cccs2)n1	1.6
C=CCOC(=O)c1sc(N2C(=O)c3oc4ccccc4c(=O)c3C2c2cccc(Cl)c2)nc1C (stereo unspecified)	-0.79
Cc1c(C(=O)O)cc(C(C)(C)C)n1CCCNC(=O)OC(C)(C)C	-1.4
O=C(CC1(O)C(=O)Nc2ccc(Cl)cc21)c1ccccc1 (stereo unspecified)	3
CNS(=O)(=O)c1ccc(OC)c(-c2nnc3c4ccccc4c(C)nn23)c1	-0.01
Cc1ccc(S(C)(=O)=NC(=O)Nc2ccc(Cl)cc2)cc1 (stereo unspecified)	0.02
O=C(c1cc2c(s1)-c1ccccc1CC2)N1CCN(Cc2ccccc2)CC1	0.72
CCCCOc1cc([N+](=O)[O-])c(OCCCC)cc1N1CCOCC1	0.01
COc1ccc(Oc2ccc([N+](=O)[O-])cc2C(=O)NNC(=O)c2ccc(Cl)cc2Cl)cc1	4.8*
COC(=O)c1ccccc1N1CC(C(=O)O)CC1=O (stereo unspecified)	2.3
CCOCCOC(=O)C1=C(C)NC2=C(C(=O)CC(c3cccs3)C2)C1c1ccc(OC)c(O)c1 (stereo unspecified)	-0.96
COc1ccc(-n2nc3ccc(N)cc3n2)cc1	-4.1
CC(C)(C)OC(=O)NC1CCN(c2nccc(C(F)(F)F)n2)CC1	-0.73
COc1ccccc1C1Nc2ccccc2NC2=C1C(=O)CC(c1ccc(Cl)cc1)C2 (stereo unspecified)	4.3*
CC(C)(C)C(=O)Nc1ncccc1C(=O)O	2.8
CCOC(=O)/C(C#N)=C/N1CCC(C(c2ccccc2)c2ccccc2)CC1	-0.16
NC(=O)C1c2ccccc2Oc2ccccc21	-0.49
N#CCC(=O)Nc1ccc([N+](=O)[O-])cc1	-0.04
COc1cccc(C(c2c[nH]c3ccccc23)c2c[nH]c3ccccc23)c1	0.33
CCOC(=O)c1c(C)oc2ccc(N(C(=O)C3CCCCC3)S(=O)(=O)c3cccs3)cc12	2.1
